Screening results as filed in PubChem BioAssay.
Rows were chosen to be rich in hits. Some 2.4% of all compounds tested hit in one or more screens of this group.
POLH inh: DNA polymerase eta (human) inhibition. recombinant Pol eta, fluorescent DNA replication assay. hit rate 1.2% among 390,000. Potency, µM (series often up to 114 µM), without a hit: at the top dose activity change, negative = inhibition, most hits filed as inhibitors. AID 588591. Q9Y253; further: on the % scale 0 is the no-effect control and ±100 the full control effect
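Fluorescent replication assay: 50 nM final substrate added after a 15 min room-temperature compound preincubation with 10 nM enzyme. Signal taken at 0 min and again at 10 min.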
POLK inh: inhibitors of human DNA polymerase kappa; Q9UBT6; purified Pol kappa, fluorescent DNA synthesis assay, 10 min; Potency, µM (highest dose often 107 µM), inactives show top-dose activity, negative = inhibition, actives largely listed as inhibitors; hit rate 0.53% among 400,000; further: on the % scale 0 is the no-effect control and ±100 the full control effect
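First, compounds were pin-transferred onto 10 nM Pol kappa. After 15 min at room temperature, substrate was added to 50 nM final. Fluorescence was then measured kinetically at 0 and 10 min.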
Pol iota inh: inhibitors of human DNA polymerase iota; Q9UNA4; Pol iota fluorescent replication assay, 10 min; Potency, µM (titrated, usually from 115 µM), for inactives: top-dose activity, negative = inhibition, most hits filed as inhibitors; hit rate 1% among 390,000
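Pol iota at 10 nM preincubated 15 min with compounds at room temperature; reaction started with fluorescent substrate, 50 nM final. Fluorescence read kinetically at 0 and 10 min; buffer-only wells as negative control.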
L3MBTL1 block: blocks human L3MBTL1 | hit rate 0.66% among 230,000 | AlphaScreen L3MBTL1–H3K9me1 peptide binding | AID 485360 | Q9Y468 | Potency, µM (series often up to 57.1 µM), without a hit: top-dose activity, negative = inhibition, usual class: inhibitors; further: on the % scale 0 is the no-effect control and ±100 the full control effect; nearly all actives have a fitted effect of over 60% in size
Target sequence (Q9Y468 whole entry, looked up): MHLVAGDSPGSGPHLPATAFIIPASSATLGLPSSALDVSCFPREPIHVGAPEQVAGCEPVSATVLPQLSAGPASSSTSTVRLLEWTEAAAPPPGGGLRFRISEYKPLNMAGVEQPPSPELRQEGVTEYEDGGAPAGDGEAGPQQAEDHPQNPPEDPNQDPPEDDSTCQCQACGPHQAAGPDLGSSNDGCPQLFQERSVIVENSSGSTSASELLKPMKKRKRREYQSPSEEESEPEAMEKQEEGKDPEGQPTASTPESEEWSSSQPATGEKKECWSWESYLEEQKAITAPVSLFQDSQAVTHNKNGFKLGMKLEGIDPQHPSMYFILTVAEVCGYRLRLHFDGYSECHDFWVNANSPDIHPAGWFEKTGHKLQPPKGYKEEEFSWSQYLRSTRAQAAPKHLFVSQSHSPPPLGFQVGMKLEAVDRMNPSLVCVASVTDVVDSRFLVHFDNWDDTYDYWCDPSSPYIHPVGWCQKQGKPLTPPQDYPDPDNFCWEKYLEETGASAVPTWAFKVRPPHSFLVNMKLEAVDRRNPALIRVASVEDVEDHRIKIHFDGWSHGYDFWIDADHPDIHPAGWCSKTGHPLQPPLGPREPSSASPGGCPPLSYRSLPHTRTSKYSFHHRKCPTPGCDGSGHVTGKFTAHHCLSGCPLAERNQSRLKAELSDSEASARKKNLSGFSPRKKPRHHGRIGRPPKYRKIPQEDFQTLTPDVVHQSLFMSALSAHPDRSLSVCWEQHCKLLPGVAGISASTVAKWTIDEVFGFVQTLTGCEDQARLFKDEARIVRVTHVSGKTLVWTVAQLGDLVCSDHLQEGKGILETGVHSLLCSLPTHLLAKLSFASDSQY
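AlphaScreen assay: L3MBTL1 (50 nM final) was preincubated 30 min at room temperature with biotinylated H3(1-15)K9me1 peptide (75 nM final), then 30 min with library compounds; streptavidin donor and nickel chelate acceptor beads (10 ug/mL final) added, 30 min dark.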
POLB inh: blocks human DNA polymerase beta activity | P06746 | Pol beta primer extension/strand displacement, fluorescence kinetic | Potency, µM (series often up to 114 µM), for the others: at the highest dose activity change, negative = inhibition, actives largely listed as inhibitors | hit rate 1.3% among 340,000 | AID 485314; further: on the % scale 0 is the no-effect control and ±100 the full control effect
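10 nM enzyme + cpd, 15 min RT; start with substrate 50 nM final; read 0 min and after 10 min RT. Corrected, normalized data; 4-parameter Hill curve fit.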
Active calls of the source: *; [ ] = another dose, or the depositor's remark. The call rests on the fitted dose curve; in most records, active means well fitted curve in the direction sought with a large enough effect; inconclusive means small, poorly fitted or top-dose-only effect, or another doubt; inactive means no such curve, though single readings can be large; an effect the other way counts as inactive or inconclusive. Potency means the concentration at half of the fitted maximal effect.

`COc1ccc(Nc2nc3ccccc3nc2NS(=O)(=O)c2ccc(Cl)cc2)cc1OC` gave POLH inh -1%, POLK inh -1%, Pol iota inh -8% and POLB inh 0%.
Screening Cc1ccc(NC(=O)C(C)OC(=O)c2ccc(NS(=O)(=O)c3ccc(F)c(F)c3)cc2)cc1 (configuration not stated) returned POLH inh -9%, POLK inh -22%, Pol iota inh 4%, L3MBTL1 block 6% and POLB inh 14%.
`CCCCN(CC)CCNC(=O)c1cc2c(-c3ccc(Cl)cc3)nn(C)c2s1` gave POLH inh -8%, POLK inh -13%, Pol iota inh inconclusive and POLB inh 3.2µM*.
`CCOc1ccc(NC(=O)CN(C)C(=O)c2csc3c2CCCC3)cc1OCC` gave POLH inh -10%, POLK inh -7%, Pol iota inh 21% and L3MBTL1 block -8%.
Screening Cc1cccc(C(=O)O[C@@H]2[C@H](Cc3ccccc3)NS(=O)(=O)[C@H]3C[C@@H]4C=C[C@]23O4)c1 returned POLH inh -11%, POLK inh 8%, Pol iota inh 0% and L3MBTL1 block -1%.
For Cc1ccc(-n2c(Cc3cccn3C)nnc2SCC(=O)NCc2ccc3c(c2)OCO3)cc1 the results were POLH inh -6%, POLK inh -36%, Pol iota inh inconclusive, L3MBTL1 block -30% and POLB inh 8.9µM*.
CCN(CC)Cc1oc(CO)cc(=O)c1O was read as POLH inh -18%, POLK inh -13%, Pol iota inh inconclusive, L3MBTL1 block 1.1µM* and POLB inh inconclusive.
For CCOc1ccc(NS(=O)(=O)c2ccc(N)cc2)cc1 the results were POLH inh 5%, POLK inh 0%, Pol iota inh 16% and POLB inh -20%.
For CCOc1ccc2oc(C(=O)Nc3nccs3)c(C)c2c1 the results were POLH inh 22µM*, POLK inh -2%, Pol iota inh 20% and L3MBTL1 block -4%.
Screening CCOc1ccc(NC(=O)CC2Nc3cccc4cccc(c34)NC2=O)cc1 (configuration not stated) returned POLH inh 4%, POLK inh inconclusive, Pol iota inh 5µM* and POLB inh 31%.
Cc1ccc(NC(=O)CN(c2ccccc2)S(=O)(=O)N(C)C)cc1C was read as POLH inh -12%, POLK inh -1%, Pol iota inh -12%, L3MBTL1 block -7% and POLB inh 7%.
CC(NC(=O)Cn1ccc2cc(S(=O)(=O)N3CCCCCC3)ccc21)c1ccccc1 (configuration not stated) was read as POLH inh 0%, POLK inh 5%, Pol iota inh inconclusive and POLB inh 33%.
For COC1=C(Nc2ccc(OC)cc2)C(=O)c2ccccc2C1=O the results were POLH inh -8%, POLK inh -5%, Pol iota inh inconclusive, L3MBTL1 block 28µM* and POLB inh inconclusive.
CN1C(=O)C(C)(C)c2cc(S(=O)(=O)N3CCN(c4cccc(Cl)c4)CC3)ccc21 was read as POLH inh 0%, POLK inh -36%, Pol iota inh inconclusive, L3MBTL1 block inconclusive and POLB inh 14µM*.
Cc1cc(=O)n2[nH]c(C)c(-c3ccccc3)c2n1 was read as POLH inh -21%, POLK inh 0%, Pol iota inh 29%, L3MBTL1 block -1% and POLB inh 1%.
For CC(=O)N(/N=C1\Sc2ccccc2C1=O)c1ccc(C)cc1C the results were POLH inh -7%, POLK inh 1%, Pol iota inh 25%, L3MBTL1 block -6% and POLB inh 3%.
`CCOC(=O)c1cccc(NC(=O)c2cccnc2)c1` gave POLH inh -1%, POLK inh -4%, Pol iota inh 13%, L3MBTL1 block 5% and POLB inh 6%.
`O=C(CCl)N(Cc1cc(=O)[nH]c2ccccc12)c1ccccc1` gave POLH inh 50µM*, POLK inh -3%, Pol iota inh inconclusive and POLB inh 29%.
Screening CCCOc1ccc(-c2nn(-c3ccccc3)cc2C2NC(=O)NC(C)=C2C(=O)OC(C)C)cc1 (configuration not stated) returned POLH inh inconclusive, POLK inh -20%, Pol iota inh 15% and POLB inh 0%.
O=C(Nc1cccc(Cl)c1)Nc1nnc(-c2ccncc2)s1 was read as POLH inh inconclusive, POLK inh -10%, Pol iota inh inconclusive, L3MBTL1 block -2% and POLB inh 40µM*.
For O=C1c2cccc3cccc(c23)C(=O)N1CC1CCN(CC(O)COCc2ccc3c(c2)OCO3)CC1 (configuration not stated) the results were POLH inh -20%, POLK inh -8%, Pol iota inh 3%, L3MBTL1 block 4µM* and POLB inh -18%.
For CC(C)(C)OC(=O)N1CCC(c2c(C(=O)NCc3ccco3)cnn2-c2ccccc2Cl)CC1 the results were POLH inh 8%, POLK inh 0%, Pol iota inh -6% and POLB inh -1%.
`CC(=O)N1CCC2(CCCN(c3ccccc3)C2)CC1` gave POLK inh 1%[60.1 µM].
`O=c1oc2c3c4c(cc2s1)CCCN4CCC3` gave POLH inh inconclusive, POLK inh inconclusive, Pol iota inh 11µM* and POLB inh 22µM*.
COc1cc(-c2nnc(COC(=O)c3ccc([N+](=O)[O-])o3)o2)cc(OC)c1OC was read as POLH inh 79µM*.
Cc1cc(NC(=O)CSc2nnc(-c3cccc(F)c3)n2N)no1 was read as POLH inh -19%, POLK inh -5%, Pol iota inh 71µM* and L3MBTL1 block 0%.
Screening O=C(COc1ncnc2scc(-c3ccc(F)cc3)c12)NCc1ccco1 returned POLH inh inconclusive, POLK inh -5%, Pol iota inh 2% and POLB inh -1%.
`O=C(N/N=C/C=C\c1ccccc1[N+](=O)[O-])c1cccs1` gave POLH inh 7%, POLK inh 2%[60.1 µM], Pol iota inh -11%, L3MBTL1 block -3% and POLB inh -8%.
Screening CCOc1ccccc1NC(=O)CN1C(=O)COc2ccc(S(=O)(=O)N3CCCCCC3)cc21 returned POLH inh -13%, POLK inh -3%, Pol iota inh 10% and POLB inh 39%.
`N=c1n(CCO)c2ccccc2n1Cc1ccccc1F` gave POLH inh -17%, POLK inh -18%, Pol iota inh 3% and POLB inh 15%.
